Bioassay records (PubChem)
Mtb BioA inh – inhibitors of Mycobacterium tuberculosis BioA enzyme; purified M. tuberculosis BioA enzyme, plate reader; inhibition, % at 9.99 µM; actives 0.096% (n = 360,000); AID 602481; in the data active = inhibition above about 40%
GDH-TPI counter – counter-screen for M. tuberculosis FBA inhibitors: GDH-TPI coupled enzymes; inhibition, % at 4.8 µM; GDH-TPI coupled enzyme counterscreen, NADH absorbance; actives 1.2% (n = 360,000); in the data active = inhibition above about 30%;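 also: 0% = DMSO wells and 100% = wells lacking the enzyme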
FBA Mtb inh – inhibits M. tuberculosis FBA enzyme; P9WQA3; purified M. tuberculosis FBA, fluorescence read-out; inhibition, % at 1 µM; actives 2.3% (n = 360,000); AID 588726; in the data active = inhibition above about 27%;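 also: 0% = vehicle and 100% = reference inhibitor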
Target sequence (P9WQA3 whole entry, looked up): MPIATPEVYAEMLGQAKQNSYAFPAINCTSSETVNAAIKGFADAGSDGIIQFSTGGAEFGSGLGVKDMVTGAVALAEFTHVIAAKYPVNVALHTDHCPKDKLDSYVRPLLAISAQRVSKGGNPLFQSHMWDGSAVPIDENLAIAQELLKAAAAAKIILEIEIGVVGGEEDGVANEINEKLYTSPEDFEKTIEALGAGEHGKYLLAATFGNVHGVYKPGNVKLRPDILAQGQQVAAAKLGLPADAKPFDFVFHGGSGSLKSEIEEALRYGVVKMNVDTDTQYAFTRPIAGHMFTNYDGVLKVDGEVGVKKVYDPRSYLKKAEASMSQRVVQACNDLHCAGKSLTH
3CLpro inhibitor – SARS-CoV 3CLpro protease inhibition; P0C6X7; recombinant SARS-CoV 3CLpro, quenched FRET peptide cleavage; inhibition, % at 6 µM; actives 0.14% (n = 290,000); in the data active = inhibition above about 12%
FadD28 binding – blocks FadD28 binding to the bisubstrate probe. fluorescence polarization. inhibition, % at 12.5 µM. actives 0.22% (n = 360,000). AID 588549; in the data active = inhibition above about 8.5%, passing the limit was not always enough
Numbers without * were called inactive; ? = inconclusive; / = no result shown. Shown are actives, neighbours in structure and some others; about 3.1% of the full set was active somewhere.

SMILES	Mtb BioA inh	GDH-TPI counter	FBA Mtb inh	3CLpro inhibitor	FadD28 binding
CC(=O)Nc1ccc2nc(-c3cccn3C)[nH]c2c1	0	21	6	0	-3
C[C@@H]1CN([C@H](C)CO)C(=O)c2cc(C#CC(C)(C)O)cnc2O[C@H]1CN(C)C(=O)C1CCCCC1	2	/	/	/	/
COCC(=O)N(C[C@H]1N[C@H](CO)[C@@H]1c1ccc(-c2cccnc2)cc1)C(C)C	7	/	/	/	/
Cc1noc(C)c1S(=O)(=O)Nc1cccc2c1O[C@H](CN(C)S(=O)(=O)c1cccs1)[C@H](C)CN([C@@H](C)CO)C2=O	0	/	/	/	/
Cc1ccc(CN2CC[C@H]3C=CCc4cccc(c43)C2)cc1	-1	1	2	/	-1
COc1ccc(CN2C[C@@H](C)[C@@H](OC)CN(C)C(=O)c3cc(NC(C)=O)ccc3OC[C@H]2C)cc1	4	/	/	/	/
COc1ccc(C(=O)NC(C)c2ccccc2)cc1Br (configuration not stated)	/	0	-2	-2	-1
FC(F)(F)c1cccc(NC(=S)NCc2ccccn2)c1	-1	1	0	-5	1
Cc1ccc(-c2nnc(Nc3ccc(C(=O)N(C)C)cc3)c3ccccc23)cc1S(=O)(=O)NC(C)(C)CO	/	37*	-1	2	-2
Cc1cccn2c(=O)c(/C=C(\C#N)C(=O)NC3CCS(=O)(=O)C3)c(N3CCC(C(N)=O)CC3)nc12 (configuration not stated)	/	0	192*	-4	-3
COc1cccc(NS(=O)(=O)c2ccc3c(c2)C2C=CCC2C(c2ccc(C(=O)O)cc2)N3)c1 (configuration not stated)	/	8	-3	-2	22*
CO[C@@H](CN(C)C(=O)C1CCOCC1)[C@@H](C)CN(C(=O)Nc1ccc(F)cc1)[C@@H](C)CO	0	/	/	/	/
COC(=O)/C(=N/Nc1ccccc1)N1CCCc2ccccc21	0	34*	-2	-1	-3
Cc1ccc2[nH]cc(C(=O)NCc3cccs3)c(=O)c2c1	0	-4	0	1	-6
CCOC(=O)c1c(-c2ccccc2)oc2ccc(OCC(=O)O)cc12	/	-1	161*	11	-6
CCCNC(=O)N1C[C@H](O)COC[C@H]2O[C@H](CC(=O)NCc3ccc(Cl)c(Cl)c3)CC[C@@H]21	-1	/	/	/	/
O=C(NCC1CCCO1)c1ccc(-c2cccc(C(F)(F)F)c2)o1 (configuration not stated)	1	1	3	0	-5
Oc1cc(NCc2cccnc2)ccc1-c1nc2ccccc2o1	0	64*	11	-1	1
COCc1cn(CC[C@H]2CC[C@@H](NC(=O)CCN3CCCCC3)[C@@H](CO)O2)nn1	-2	/	/	/	/
Nc1c(C(=O)c2ccccc2)oc2ccc([N+](=O)[O-])cc12	/	34*	3	4	-1
COc1cc(Cn2c3ccc(NC(=O)CC(C)C(F)(F)F)cc3c(=O)n2C)ccc1F (configuration not stated)	-2	4	174*	/	-2
Cc1ccccc1-n1c(O)c(C=Nc2ccc3c(c2)OCO3)c(=O)[nH]c1=O	3	33*	-2	-6	0
NC(=O)c1cccc2c1-c1ccccc1/C2=N/NC(N)=S	/	41*	-2	-2	0
O=C1NC(=S)S/C1=C\c1cc(Cl)cc(Cl)c1O	4	25	-22	/	33*
COc1ccc(/C=N/Nc2cc(C)nc(NS(=O)(=O)c3ccc(C)cc3)n2)cc1	-1	26	0	-2	-2
SMILES	Mtb BioA inh	GDH-TPI counter	FBA Mtb inh	3CLpro inhibitor	FadD28 binding
CCC1(C)Cc2ccccc2-c2nc(NCCO)n(-c3ccc(C)cc3)c(=O)c21 (configuration not stated)	-3	17	163*	4	0
CCOc1c2ccc(C(=O)NCc3ccco3)cc2nn1CC	1	7	39*	4	-4
Nc1nnc(-c2cccc([N+](=O)[O-])c2)s1	/	3	-4	2	0
CC1(C)Cc2c(sc(NC(=O)c3ccco3)c2C#N)CO1	-2	31*	-1	-7	0
Cn1c2ccccc2c2cc(/C=N/NC(=O)c3ccccc3F)ccc21	-1	47*	12	5	-1
Cc1cc(=O)oc2c(CN3CCCCC3)c(O)ccc12	/	16	/	/	-2
COc1ccc(-n2c(SCC(N)=O)nc3sc4c(c3c2=O)CCN(C)C4)cc1	?	35*	35*	0	-2
O=C(O)CC1S/C(=N/N=C/c2ccc(-c3ccccc3[N+](=O)[O-])o2)NC1=O (configuration not stated)	-1	40*	-5	4	0
CCn1c(C)nc2cc(C(=O)N/N=C/c3ccc(OC)c(O)c3)ccc21	/	39*	-1	-3	-5
